{"source": "PubChem BioAssay AID633", "about": "(Emory University Molecular Libraries Screening Center, 2007)", "note": "The whole screen tested about 86,000 compounds, of which about 1,100 (1.3%) were called active.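 Rule for the calls: active = compounds whose percent inhibition of the receptor-coactivator binding signal exceeds about 50% in the single-dose screen (limit read from the data); inactive = the rest.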 The entries come from a sample that favours actives as a whole.", "data": [{"biological_target": "Estrogen receptor beta (Homo sapiens) (UniProt Q92731)", "sequence (Q92731 whole entry, looked up, the tested form may be a part)": "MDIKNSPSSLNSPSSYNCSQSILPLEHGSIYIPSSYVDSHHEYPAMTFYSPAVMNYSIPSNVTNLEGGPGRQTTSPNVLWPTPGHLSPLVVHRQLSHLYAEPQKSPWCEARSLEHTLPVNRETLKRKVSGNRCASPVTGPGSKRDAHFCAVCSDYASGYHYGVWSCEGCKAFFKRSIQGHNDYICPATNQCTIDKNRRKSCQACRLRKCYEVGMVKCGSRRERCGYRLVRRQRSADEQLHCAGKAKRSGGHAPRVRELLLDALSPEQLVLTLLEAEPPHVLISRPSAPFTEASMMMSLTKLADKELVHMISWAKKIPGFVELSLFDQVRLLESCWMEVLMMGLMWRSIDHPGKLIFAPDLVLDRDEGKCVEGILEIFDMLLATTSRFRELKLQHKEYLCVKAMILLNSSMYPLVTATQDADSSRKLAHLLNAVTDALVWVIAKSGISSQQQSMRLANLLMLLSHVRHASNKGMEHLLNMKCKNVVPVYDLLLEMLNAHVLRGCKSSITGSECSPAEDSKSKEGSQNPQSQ", "test": "inhibitors of ERβ-SRC1 coactivator interaction, primary screen, biochemical, TR-FRET, ERβ LBD, SRC-1 peptide (AID 633);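 note: 0% = receptor plus peptide wells without compound and 100% = peptide-only wells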", "conditions": "TR-FRET ER-beta LBD / SRC1-Cy5 peptide binding; at 25.6 µM; stronger effect = higher value; receptor agonist-loaded with 1 µM estradiol", "values": [{"compound": "Cc1ccc(S(=O)(=O)NC(=O)COc2ccccc2C)cc1", "inhibition": "8.77% (inactive)"}, {"compound": "O=C(CN1C(=O)CC(c2ccccc2)=Nc2ccccc21)NC1CCCCC1", "inhibition": "-6.21% (inactive)"}, {"compound": "Cn1c(NN)nc2sc3c(c2c1=O)CCC3", "inhibition": "-7.13% (inactive)"}, {"compound": "CC(=O)NC1(c2cccc(F)c2)CCN(CC(=O)NC(C)C)CC1", "inhibition": "-7.62% (inactive)"}, {"compound": "N#Cc1c(NC(=O)CSc2nc3ccccc3c(=O)n2Cc2ccco2)sc2c1CCCC2", "inhibition": "50.4% [fluorescence artefact?] (active)"}, {"compound": "CCOc1ccc(Nc2oc(Cc3ccccc3)nc2C#N)cc1", "inhibition": "-1.53% (inactive)"}, {"compound": "CC(=O)c1sc2nc(SCC(=O)N3CCCCC3)[nH]c(=O)c2c1C", "inhibition": "56.2% (active)"}, {"compound": "C=CCn1c(SCCOc2ccc(OC)cc2)nnc1C(NC(=O)c1ccc(OC)cc1)C(C)C", "note": "(stereo not given)", "inhibition": "6.7% (inactive)"}, {"compound": "Cc1nc2c(c(=O)n1Cc1ccco1)c1nc3ccccc3nc1n2Cc1ccccc1", "inhibition": "59.7% [fluorescence artefact?] (active)"}, {"compound": "COC(=O)c1[nH]c2cccc(C)c2c1NC(=O)CN1CCCc2ccccc21", "inhibition": "34.3% (inactive)"}, {"compound": "CCSc1ccccc1C(=O)NCc1ccc(OC)cc1", "inhibition": "15.2% (inactive)"}, {"compound": "Cc1cccc(-n2c(N)cc(=O)nc2SC(C)C(=O)NC2CCCCC2)c1", "note": "(stereo not given)", "inhibition": "-5.73% (inactive)"}, {"compound": "COc1cc(OC)c(C(=O)NC2CCCCCC2)cc1OC", "inhibition": "-3.66% (inactive)"}, {"compound": "COc1ccc(Cc2nnc(NS(=O)(=O)Cc3ccccc3)s2)cc1", "inhibition": "39.9% (inactive)"}, {"compound": "COC(=O)c1cc(NC(=O)C2C3C=CC(C3)C2C(=O)O)cc(C(=O)OC)c1", "note": "(stereo not given)", "inhibition": "-3.6% (inactive)"}, {"compound": "CCC(c1nnnn1C(C)(C)C)N(Cc1cc2cccc(C)c2n2nnnc12)C1CCCC1", "note": "(stereo not given)", "inhibition": "1.68% (inactive)"}, {"compound": "Oc1c(CN2CCN(c3ccc(F)cc3)CC2)cc(Cl)c2cccnc12", "inhibition": "1.3% (inactive)"}, {"compound": "Cc1cccc(-n2c(Cc3cc(=O)[nH]c(=O)[nH]3)nnc2SC(C)C)c1", "inhibition": "51.8% [fluorescence artefact?] (active)"}, {"compound": "COc1ccccc1NC(=O)CSc1nnc(C)n1CC1CCCO1", "note": "(stereo not given)", "inhibition": "-11.8% (inactive)"}, {"compound": "CC1=C(C(=O)Nc2ccccc2)C(c2ccco2)C(C#N)=C(SCC(N)=O)N1", "note": "(stereo not given)", "inhibition": "-2.8% (inactive)"}, {"compound": "C=CCn1c(SCc2cc(C(=O)OC)c(C)o2)nnc1-c1ccncc1", "inhibition": "51.1% (active)"}, {"compound": "COc1ccccc1NC(=O)C1CCCN(c2cc(C)nc3ncnn23)C1", "note": "(stereo not given)", "inhibition": "-2.37% (inactive)"}, {"compound": "Cc1cc2c(c(=O)n1Cc1ccco1)C(c1ccccc1)C(C#N)=C(N)O2", "note": "(stereo not given)", "inhibition": "-16.4% (inactive)"}, {"compound": "CCN1CCN(C(c2cccnc2)c2cc(Cl)c3cccnc3c2O)CC1", "note": "(stereo not given)", "inhibition": "72.4% [fluorescence artefact?] (active)"}, {"compound": "Cc1nc2sc(C(c3ccco3)N3CCOCC3)c(O)n2n1", "note": "(stereo not given)", "inhibition": "-29.9% (inactive)"}, {"compound": "CCC(C(=O)NCc1ccc(OC)cc1)n1nc(C)n2c(cc3occc32)c1=O", "note": "(stereo not given)", "inhibition": "-7.78% (inactive)"}, {"compound": "COc1ccc(C(C#N)Nc2ccccc2C)cc1", "note": "(stereo not given)", "inhibition": "-1.62% (inactive)"}, {"compound": "O=C1C2C3C=CC(C4CC34)C2C(=O)N1/N=C/c1ccc(-c2ccccc2[N+](=O)[O-])o1", "note": "(stereo not given)", "inhibition": "2.95% (inactive)"}, {"compound": "O=C(Nc1nccs1)c1cc(S(=O)(=O)N2CCOCC2)c(Cl)cc1Cl", "inhibition": "-7.67% (inactive)"}, {"compound": "Cc1ccc(S(=O)(=O)NCc2cn3ccsc3n2)c(C)c1", "inhibition": "0.6% (inactive)"}, {"compound": "COCCCn1c2nc3ccccc3nc2c2c(=O)n(Cc3ccc(Cl)cc3)c(C)nc21", "inhibition": "12.9% (inactive)"}, {"compound": "COc1cccc(NS(=O)(=O)c2ccc3[nH]cc(C(=O)NCCCOC(C)C)c(=O)c3c2)c1", "inhibition": "19.5% (inactive)"}, {"compound": "COC(=O)c1c(NC(=O)CSc2nncs2)sc2c1CCCCC2", "inhibition": "10.9% (inactive)"}, {"compound": "COc1ccc2[nH]cc(/C=C(/C#N)S(=O)(=O)c3ccccc3)c2c1", "inhibition": "54.7% [fluorescence artefact?] (active)"}, {"compound": "CCC(C)NC(=O)CSC1=Nc2ccccc2C2=NC(CCC(=O)NCc3ccco3)C(=O)N12", "note": "(stereo not given)", "inhibition": "-5.03% (inactive)"}, {"compound": "CC(C)CNC(=O)CC(c1ccccc1)c1c(O)ccc2ccccc12", "note": "(stereo not given)", "inhibition": "-3.69% (inactive)"}, {"compound": "CCN(c1ccccc1)S(=O)(=O)c1ccc(NC(=O)C(C)(C)C)cc1", "inhibition": "14.4% (inactive)"}, {"compound": "O=C(Cn1nnc(-c2ccc3c(c2)OCO3)n1)NCc1ccco1", "inhibition": "50.1% (active)"}, {"compound": "COC(=O)C1=C(C(=O)c2ccc(C)cc2)C(c2ccccc2)n2nnnc2N1", "note": "(stereo not given)", "inhibition": "-1.03% (inactive)"}, {"compound": "N#CC1=C(N)N(c2ccccc2)C2=C(C(=O)CCC2)C1c1ccccc1", "note": "(stereo not given)", "inhibition": "-5.84% (inactive)"}, {"compound": "CC1CN(S(=O)(=O)c2ccccc2)C(C)CN1S(=O)(=O)c1ccccc1", "note": "(stereo not given)", "inhibition": "1.26% (inactive)"}, {"compound": "C=C(C)Cn1c(SCC(=O)NCc2ccco2)nc2sc3c(c2c1=O)CCC3", "inhibition": "9.18% (inactive)"}, {"compound": "C=CCc1ccc(OCCOc2cccc(/C=N/n3cnnc3)c2)c(OC)c1", "inhibition": "-5.22% (inactive)"}, {"compound": "COc1cc(OC)c(C(=O)Nc2ccc(N(C)C)cc2)cc1OC", "inhibition": "97.4% [fluorescence artefact?] (active)"}, {"compound": "COCCCn1c(SCC(=O)Nc2ccccc2)nnc1-c1ccncc1", "inhibition": "1.64% (inactive)"}, {"compound": "CCOC(=O)C1CSC(CC(=O)Nc2ccc(OCC)cc2)C(=O)N1", "note": "(stereo not given)", "inhibition": "-12.7% (inactive)"}, {"compound": "CCOCN(C(=O)Cn1c(C(C)O)nc2ccccc21)c1c(C)cccc1CC", "note": "(stereo not given)", "inhibition": "-15.2% (inactive)"}, {"compound": "CCCCCCc1cc2cc(-c3nnc(-c4cccc(OC)c4)o3)c(=O)oc2cc1O", "inhibition": "1.17% (inactive)"}, {"compound": "COc1cccc2cc(C(=O)N3CCN(C(=O)c4ccccc4)CC3)c(=O)oc12", "inhibition": "-4.03% (inactive)"}, {"compound": "CCOC(=O)c1sc(C)c2c1NC(C)(c1cccc3ccccc13)NC2=O", "note": "(stereo not given)", "inhibition": "14.4% (inactive)"}, {"compound": "COc1ccc(OC)c(Nc2nc(-c3ccc(O)c(O)c3)cs2)c1", "inhibition": "67.8% [fluorescence artefact?] (active)"}, {"compound": "CCNCc1cc2cc(C)ccc2[nH]c1=O", "inhibition": "-8.3% (inactive)"}, {"compound": "COCCCn1c(Cc2csc(Nc3cccc(Cl)c3)n2)nnc1SCC(=O)OC1CCCCC1", "inhibition": "77.5% (active)"}, {"compound": "CCOC(=O)c1[nH]c2ccc(OC)cc2c1NC(=O)CCN1CCN(Cc2ccccc2)CC1", "inhibition": "5.39% (inactive)"}, {"compound": "Cc1ccc(-n2ccc(=O)c(C(=O)O)n2)cc1", "inhibition": "-4.61% (inactive)"}, {"compound": "Cc1cc(O)cc(O)c1C(=O)Cc1cnn(-c2ccccc2)c1", "inhibition": "-7.76% (inactive)"}, {"compound": "CS(=O)(=O)N(CC(=O)Nc1ccc(Cl)c(Cl)c1)C1CCCCC1", "inhibition": "-2.05% (inactive)"}, {"compound": "Cc1ccc2c(c1)N(CC(=O)N(Cc1ccccn1)Cc1ccco1)C(=O)C(C(C)C)O2", "note": "(stereo not given)", "inhibition": "1.63% (inactive)"}, {"compound": "CCOc1cc(N2CCOCC2)c(OCC)cc1NC(=O)COc1cccc2cccnc12", "inhibition": "61.6% [fluorescence artefact?] (active)"}, {"compound": "O=C(NCc1cn2ccsc2n1)Nc1ccc(Cl)cc1", "inhibition": "-3.46% (inactive)"}, {"compound": "CCCCCCNC(=O)CSc1nccn1Cc1ccccc1", "inhibition": "-2.58% (inactive)"}, {"compound": "CN(C)[C@@H]1C(=O)C(C(N)=O)=C(O)[C@@]2(O)C(=O)C3=C(O)c4c(O)ccc(Cl)c4[C@@H](O)[C@H]3C[C@@H]12", "inhibition": "91.5% [fluorescence artefact?] (active)"}, {"compound": "c1ccc2[nH]c(NCCN3CCOCC3)nc2c1", "inhibition": "-3.02% (inactive)"}, {"compound": "CCCCNC(=O)c1c[nH]c2ccc(S(=O)(=O)Nc3ccc(OCC)cc3)cc2c1=O", "inhibition": "29.9% (inactive)"}, {"compound": "CC(Sc1nc2ccccc2c(=O)n1Cc1ccco1)C(=O)c1ccccc1", "note": "(stereo not given)", "inhibition": "-2.69% (inactive)"}, {"compound": "CCCCNC(=O)C1(c2ccc(OC)cc2)CCOCC1", "inhibition": "39.7% (inactive)"}, {"compound": "O=C(Oc1ccccc1C(=S)N1CCCCC1)c1cc([N+](=O)[O-])cc([N+](=O)[O-])c1", "inhibition": "-10.5% (inactive)"}, {"compound": "O=C1CSC2=NCN(c3ccccc3)CN12", "inhibition": "-6.24% (inactive)"}, {"compound": "COc1ccc(-c2noc(-c3ccc(C)cc3)n2)cc1", "inhibition": "-3.86% (inactive)"}, {"compound": "CCOc1ccccc1C(=O)NC1CC2CCCC(C1)N2Cc1ccccc1", "note": "(stereo not given)", "inhibition": "5.21% (inactive)"}, {"compound": "O=C(Nc1ccc(-c2nnc(-c3ccccc3)o2)cc1)c1ccc(Br)o1", "inhibition": "30% (inactive)"}, {"compound": "CC(CO)N1CCS(=O)(=O)CC1", "note": "(stereo not given)", "inhibition": "-15% (inactive)"}, {"compound": "c1ccc(Nc2nc(N3CCOCC3)c3ccccc3n2)cc1", "inhibition": "-6.49% (inactive)"}, {"compound": "CCOc1ccc(-c2nnc(-c3ccco3)o2)cc1", "inhibition": "-5.81% (inactive)"}, {"compound": "O=C(NCc1ccccn1)c1cc2ccccc2oc1=O", "inhibition": "-2.55% (inactive)"}, {"compound": "COc1ccc(-n2c(SCC(=O)Nc3sc4c(c3C#N)CCCC4)nnc2-c2ccc(O)cc2)cc1", "inhibition": "60.9% [fluorescence artefact?] (active)"}, {"compound": "O=C(/C=C/c1ccc(Cl)cc1Cl)c1cccnc1", "inhibition": "23.9% (inactive)"}, {"compound": "CCOC(=O)CSc1nc2sc3c(c2c(=O)[nH]1)CC(C)(C)OC3", "inhibition": "-8.89% (inactive)"}, {"compound": "Cc1ccc2nc(S(=O)(=O)O)[nH]c2c1", "inhibition": "3.08% (inactive)"}, {"compound": "CCCn1c(=O)c2ccccc2n2c(SCC(=O)/C(C#N)=C(\\C)N)nnc12", "inhibition": "50.4% [fluorescence artefact?] (active)"}, {"compound": "C=CCn1c(CC(=O)Nc2cccc(OC)c2)nnc1SCC(=O)NC1CCCCC1", "inhibition": "-1.41% (inactive)"}, {"compound": "C=CCn1c(SCC(=O)/C(C#N)=C(\\C)N)nc2sc(C)c(C)c2c1=O", "inhibition": "16.2% (inactive)"}, {"compound": "CC1CCCC(NC(=O)CN2CCN(Cc3ccc(Cl)cc3)C2=O)C1C", "note": "(stereo not given)", "inhibition": "-3.92% (inactive)"}, {"compound": "COc1ccc(CC(=O)Nc2ccc(-c3nnc(-c4ccc(C)cc4)o3)cc2)cc1", "inhibition": "15.6% (inactive)"}, {"compound": "O=C(CN(c1ccccc1)S(=O)(=O)c1ccc(Cl)cc1)Nc1ccccc1C(=O)N1CCCC1", "inhibition": "-2.12% (inactive)"}, {"compound": "O=C(NCc1ccco1)c1ccc(Cn2c(=O)c3sccc3n(Cc3ccc(F)cc3)c2=O)cc1", "inhibition": "18.4% (inactive)"}, {"compound": "CCN(CC)S(=O)(=O)c1ccc2[nH]cc(C(=O)NCCc3ccccc3)c(=O)c2c1", "inhibition": "51.1% [fluorescence artefact?] (active)"}, {"compound": "O=C(NCc1ccccn1)c1ccc2nc(-c3ccco3)c(-c3ccco3)nc2c1", "inhibition": "93% [fluorescence artefact?] (active)"}, {"compound": "COCCOCCn1cnc2ccccc21", "inhibition": "-1.14% (inactive)"}, {"compound": "Cc1c(Br)cc(C(=O)N2CCCCCC2)c(C)c1C", "inhibition": "-18.4% (inactive)"}]}]}
